RecA intein inh = blocks M. tuberculosis RecA intein splicing; P9WHJ3; cell-free RecA intein splicing, fluorescence; inhibition, % (no concentration beside the values); hit rate 0.75% among 290,000; AID 2221; in the data active = inhibition above about 30%; inconclusive = no clear call, values can overlap the other calls;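 note: 0% = vehicle wells and 100% = reference inhibitor control wells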
Target sequence (P9WHJ3 whole entry, looked up): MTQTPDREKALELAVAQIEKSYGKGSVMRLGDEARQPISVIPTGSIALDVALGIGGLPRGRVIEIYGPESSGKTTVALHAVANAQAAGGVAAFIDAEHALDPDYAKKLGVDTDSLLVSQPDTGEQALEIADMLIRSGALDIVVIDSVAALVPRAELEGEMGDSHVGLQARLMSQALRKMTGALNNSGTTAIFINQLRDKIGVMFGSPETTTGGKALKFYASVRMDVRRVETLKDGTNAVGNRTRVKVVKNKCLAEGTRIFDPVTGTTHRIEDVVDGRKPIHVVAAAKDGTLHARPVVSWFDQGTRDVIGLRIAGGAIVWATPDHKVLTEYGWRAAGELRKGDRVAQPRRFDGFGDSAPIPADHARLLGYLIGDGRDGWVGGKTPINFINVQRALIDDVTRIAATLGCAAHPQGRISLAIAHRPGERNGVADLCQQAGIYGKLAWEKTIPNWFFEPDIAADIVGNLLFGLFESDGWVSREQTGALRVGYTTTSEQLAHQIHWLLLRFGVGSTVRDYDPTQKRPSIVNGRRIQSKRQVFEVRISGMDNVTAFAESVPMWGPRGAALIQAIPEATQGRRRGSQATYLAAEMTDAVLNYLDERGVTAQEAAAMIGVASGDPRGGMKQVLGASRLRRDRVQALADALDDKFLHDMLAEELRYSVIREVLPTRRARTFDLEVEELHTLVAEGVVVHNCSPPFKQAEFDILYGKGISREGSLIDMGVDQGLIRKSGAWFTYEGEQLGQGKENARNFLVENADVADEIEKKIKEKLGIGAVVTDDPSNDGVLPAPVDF
BJeLR lethal = kills HRASV12-expressing BJeLR cells; inhibition, % (test concentration not listed); BJeLR (HRASV12) viability, CellTiter-Glo ATP luminescence, 48 h; hit rate 0.17% among 300,000; in the data active = inhibition above about 50%; inconclusive = no clear call, values can overlap the other calls
PfHsp40 yeast = restores yeast growth despite PfHsp40 toxicity | AID 504582 | hit rate 0.68% among 340,000 | growth rescue, % at 12.5 µM | S. cerevisiae expressing PfHsp40, growth rescue, ATP luminescence; in the data active = growth rescue above about 28%, passing the limit was not always enough; inconclusive = no clear call, values can overlap the other calls;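 note: yeast W303a lacking pdr1 and pdr3 grown in galactose medium; growth measured after three days at 30 °C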
PrP 5UTR inh = inhibition of PrP 5' UTR reporter expression; cell-based PrP 5' UTR mRNA reporter, plate reader; AID 488862; hit rate 0.35% among 340,000; inhibition, % (test concentration not listed); in the data active = inhibition above about 52%; note: 0 = median of the neutral control wells
PriA SSB inh = K. pneumoniae PriA-SSBct interaction inhibition; hit rate 0.6% among 430,000; inhibition, % at 33 µM; AID 1272365; AlphaScreen SSBct-PriA binding, biotinylated peptide; in the data active = inhibition mostly above about 37%, no sharp cut-off; inactive = mostly below about 20%;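 note: plate controls were negative control peptide for no effect and reference peptide for full effect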
PrPC surface inh = reduces human prion protein on the cell surface | P04156 | cell surface PrPC, TR-FRET read-out | hit rate 0.43% among 370,000 | inhibition, % at 13.8 µM; in the data active = inhibition above about 24%; note: 0% = median of the test wells and 100% = reference compound wells
PrP 5UTR single = prion 5' UTR mRNA inhibition, cherry-pick retest; shares compounds with PrP 5UTR inh; cell-based prion protein 5' UTR reporter, plate reader; inhibition, % at 2.5 µM; hit rate 48% among 1,100; AID 504592; in the data active = inhibition above about 54%; inconclusive = no clear call, values can overlap the other calls
* hit, by the source's call. Only some compounds are listed: those with a hit (about 1.9% of all), similar ones and a draw of the others.

COc1ccc(-c2c(C#Cc3ccsc3)c3cc(Br)ccc3n2C)cc1 was read as PfHsp40 yeast 4, PrP 5UTR inh -6, PriA SSB inh -13 and PrPC surface inh -3.
For CC(=O)c1cnc(Nc2ccccc2)s1 the results were RecA intein inh 3, BJeLR lethal -7, PfHsp40 yeast 0, PrP 5UTR inh -14, PriA SSB inh -8 and PrPC surface inh -9.
`O=C(NN=Cc1ccc(O)cc1O)c1ccc(NC(=O)C2CCCCC2)cc1` gave PriA SSB inh -3.
Screening Cc1ccc(C)c2sc(NC(=O)CN3C(=O)CCC3=O)nc12 returned RecA intein inh -3, BJeLR lethal -6, PfHsp40 yeast -2, PrP 5UTR inh -20, PriA SSB inh 1 and PrPC surface inh -1.
For COC(=O)/C(=C/Nc1cccc2ccccc12)[N+](=O)[O-] the results were BJeLR lethal -3, PfHsp40 yeast -1, PrP 5UTR inh -3 and PrPC surface inh 7.
Cn1c(-c2ccccc2)cc2onc(-c3ccccc3)c2c1=O was read as PfHsp40 yeast -1, PrP 5UTR inh 63*, PriA SSB inh -8, PrPC surface inh 6 and PrP 5UTR single 32.
Cc1ccc(C(=O)Nc2nc3ccccc3[nH]2)cc1 was read as BJeLR lethal 25, PfHsp40 yeast -3, PrP 5UTR inh 61*, PriA SSB inh 4, PrPC surface inh -3 and PrP 5UTR single 65*.
`Cc1c(NS(=O)(=O)c2ccc(C(=O)NCc3ccccc3)cc2)c(=O)n(-c2ccccc2)n1C` gave RecA intein inh -4, BJeLR lethal -5, PfHsp40 yeast 0, PrP 5UTR inh 56*, PriA SSB inh -9, PrPC surface inh -5 and PrP 5UTR single 1.
`O=C(CN1C(=O)c2ccccc2S1(=O)=O)c1ccc(OC(F)F)cc1` gave RecA intein inh -1, BJeLR lethal 3, PfHsp40 yeast -1, PrP 5UTR inh 67*, PriA SSB inh -7 and PrP 5UTR single 64*.
Screening CCN(CC)c1ccc2c(cc1=O)[C@@H](NC)CCc1cc(OC)c(OC)c(OC)c1-2 returned RecA intein inh 1, BJeLR lethal 56*, PfHsp40 yeast -2, PrP 5UTR inh 80*, PriA SSB inh -2, PrPC surface inh -6 and PrP 5UTR single 82*.
Screening O=C(NCc1ccccn1)c1ccc(Cn2c(=S)[nH]c3ccc(Br)cc3c2=O)cc1 returned RecA intein inh -2, BJeLR lethal 0, PfHsp40 yeast 0, PrP 5UTR inh 71*, PriA SSB inh -9, PrPC surface inh 3 and PrP 5UTR single -6.
For Cc1nn(-c2ccccc2)c(N)c1N=Nc1ccc(Cl)cc1 the results were BJeLR lethal -9, PfHsp40 yeast inconclusive, PrP 5UTR inh -118, PriA SSB inh 71 and PrPC surface inh -3.
Screening Cc1ccc(NC(=O)c2sc3nc(C)nc(N4CCN(c5ccccn5)CC4)c3c2C)c(C)c1 returned RecA intein inh 8, BJeLR lethal 10, PfHsp40 yeast 1, PrP 5UTR inh -13, PriA SSB inh -20 and PrPC surface inh 7.
Screening COc1ccc(C(Nc2cc(C)ccn2)c2ccc3ccc(C)nc3c2O)cc1 (stereo unspecified) returned RecA intein inh -3, BJeLR lethal 4, PfHsp40 yeast 0, PrP 5UTR inh -5, PriA SSB inh -3 and PrPC surface inh 6.
`Cc1nnc(SCc2ccccc2CSc2nnc(C)s2)s1` gave RecA intein inh 2, BJeLR lethal -3, PfHsp40 yeast -1, PrP 5UTR inh 60*, PriA SSB inh -1, PrPC surface inh -2 and PrP 5UTR single 14.
`Brc1cccc(-c2nc3ccccc3n2CCOc2ccccc2)c1` gave PriA SSB inh -49.
`COc1ccc(-c2csc(NC(=O)CSCC(=O)N3CCc4ccccc4C3)n2)cc1` gave PriA SSB inh -5.
`CC(=O)c1ccc(C(=O)N(CCCN(C)C)c2nc3cc(C)cc(C)c3s2)cc1` gave PriA SSB inh -4.
`C/C(CC(=O)Nc1cc(Cl)ccc1Cl)=N\NC(=O)COc1cccc(C)c1` gave RecA intein inh 5, BJeLR lethal 2, PfHsp40 yeast 1, PrP 5UTR inh -33 and PrPC surface inh 6.
`CCOc1ccccc1C1C2=C(COC2=O)Nc2cc3c(cc21)OCO3` (stereo unspecified) gave RecA intein inh -6, BJeLR lethal 41, PfHsp40 yeast 0, PrP 5UTR inh 64*, PriA SSB inh 1, PrPC surface inh 10 and PrP 5UTR single 82*.
For O=C(O)c1cccc(COc2ccc3c(c2)CCC3)c1 the results were RecA intein inh 2, BJeLR lethal 3, PfHsp40 yeast 2, PrP 5UTR inh 82*, PriA SSB inh -6, PrPC surface inh -7 and PrP 5UTR single 88*.
`CCC(=O)Nc1ccc(N2CCCCC2)cc1` gave RecA intein inh -4, BJeLR lethal -7, PfHsp40 yeast -1, PrP 5UTR inh -21, PriA SSB inh -3 and PrPC surface inh 2.
For CCOc1ccc(OCc2cccc(C(=O)O)c2)cc1 the results were RecA intein inh 1, BJeLR lethal 55*, PfHsp40 yeast -2, PrP 5UTR inh 93*, PriA SSB inh 0, PrPC surface inh 4 and PrP 5UTR single 95*.
CC[C@@]1(O)C(=O)OCc2c1cc1n(c2=O)Cc2cc3c(NC(=O)CN)cccc3nc2-1 was read as RecA intein inh -79, BJeLR lethal 93*, PfHsp40 yeast -2, PrP 5UTR inh 85*, PriA SSB inh -11, PrPC surface inh -3 and PrP 5UTR single 70*.
Screening Nc1nc2n(n1)C(=O)CC(c1ccccc1[N+](=O)[O-])N2 (stereo unspecified) returned BJeLR lethal 9, PfHsp40 yeast -1, PrP 5UTR inh 78*, PriA SSB inh 10, PrPC surface inh -1 and PrP 5UTR single 2.
CCOC(=O)c1ccc(NC(=O)/C=C/C2=Cc3ccccc3OC2)cc1 was read as PriA SSB inh -1.
`CCN(C(=O)c1cc2cc(OC)ccc2oc1=O)c1ccccc1` gave RecA intein inh -1, BJeLR lethal 10, PfHsp40 yeast -1, PrP 5UTR inh 67*, PriA SSB inh -10, PrPC surface inh -1 and PrP 5UTR single inconclusive.
Screening O=S(=O)(Cc1cc(-c2ccccc2)no1)c1ccccc1 returned RecA intein inh -2, BJeLR lethal -4, PfHsp40 yeast 1, PrP 5UTR inh 51*, PriA SSB inh -13, PrPC surface inh 1 and PrP 5UTR single 5.
O=C(O)CCC(=O)NCCn1c(-c2ccccc2)csc1=Nc1ccccc1 was read as RecA intein inh 2, BJeLR lethal 5, PfHsp40 yeast 0, PrP 5UTR inh -24, PriA SSB inh -5 and PrPC surface inh -1.
`Fc1cccc(CCN2C(=S)NC[C@@H]2Cc2ccccc2)c1` gave RecA intein inh -1, BJeLR lethal -10, PfHsp40 yeast 2, PrP 5UTR inh -13, PriA SSB inh 0 and PrPC surface inh -6.
